NS1 function inh: blocks influenza NS1 protein function | Potency, µM (highest dose often 46.1 µM), for inactives: top-dose activity, positive = more growth | AID 2326 | 270,000 compounds, 0.4% hits; calls by dose curve; also: actives are rising curves; nearly all actives have a fitted effect of over 50% in size
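S. cerevisiae expressing influenza A NS1, grown in glucose, washed, then diluted 1:100 into pH 6.0 -URA galactose medium with 23 nl compound. Growth recovery read as OD600; NS1-free strain serves as control.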
AMA1-RON2 inh: AMA1-RON2 (P. falciparum) interaction inhibition; AlphaScreen AMA1-biotinylated RON2 peptide binding; Potency, µM (highest dose often 58.2 µM), inactives show at the top dose activity change, negative = inhibition, hits mostly inhibitors; 360,000 compounds, 0.2% hits; AID 720542;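 also: 0% = vehicle wells and -100% = peptide control; nearly all actives have a fitted effect of over 45% in size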
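AMA1 (3D7) with his tag at 25 nM final met compounds first, then biotinylated RON2 peptide at 25 nM; detection used donor plus acceptor beads, 10 µg/mL apiece, read by AlphaScreen after 30 min at room temperature.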
Pf growth 48h: inhibits P. falciparum growth in the first generation, 48 h | P. falciparum luciferase growth in erythrocytes, 48 h | Potency, µM (top dose mostly 28.7 µM), for inactives: at the highest dose activity change, negative = inhibition, hits mostly inhibitors | 310,000 compounds, 5.9% hits | AID 504832; also: % is scaled to controls: 0 for no effect and ±100 for the full control effect
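In quantitative HTS format, infected erythrocytes bearing luciferase-reporter parasites were treated for a single generation at 37 C. Luminescence after adding detection reagent served as the growth measure.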
Pf growth 96h: P. falciparum growth inhibition at 96 hours | P. falciparum luciferase reporter growth, 96 h | Potency, µM (top dose mostly 28.7 µM), for inactives: at the top dose activity change, negative = inhibition, hits mostly inhibitors | 320,000 compounds, 6.9% hits | AID 504834; also: % is scaled to controls: 0 for no effect and ±100 for the full control effect
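P. falciparum expressing integrated firefly luciferase grown in erythrocytes (2% hematocrit, 0.05% parasitemia final) with compounds for 96 hours at 37 C, 5% CO2. Growth inhibition read as loss of luminescence after adding luciferase detection reagent.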
Sm TGR block: blocks Schistosoma mansoni thioredoxin glutathione reductase | Q962Y6 | purified TGR, DTNB reduction, TNB absorbance 405 nm | Potency, µM (top dose mostly 114 µM), for the others: at the highest dose activity change, negative = inhibition, most hits filed as inhibitors | 360,000 compounds, 3% hits | AID 485364; also: % is scaled to controls: 0 for no effect and ±100 for the full control effect; nearly all actives have a fitted effect of over 60% in size
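First, TGR (20 nM dispensed) and NADPH were mixed with compound. Second, a 15 min room-temperature incubation followed. Third, further NADPH and then DTNB were added to start the reaction. Finally, TNB absorbance was monitored kinetically.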
An asterisk follows results filed as active; i = inactive; ? = inconclusive; nt = no result given; [ ] = dose if it differs, or a comment. An excerpt weighted towards active compounds, which were near 11% of everything screened. Unless noted, calls follow the shape of the dose curve; as a rule, active = well fitted curve in the direction sought with a large enough effect; inconclusive = small, poorly fitted or top-dose-only effect, or another doubt; inactive = no such curve, though single readings can be large; an effect the other way counts as inactive or inconclusive. Potency is read from the fitted curve at half-maximal effect.

SMILES	NS1 function inh	AMA1-RON2 inh	Pf growth 48h	Pf growth 96h	Sm TGR block
O=C(NC1CC1)C1CCN(S(=O)(=O)c2cc(Cl)ccc2Cl)CC1	1%	-11%	-4%	0.083µM*	9%
O=C(Cc1ccccc1)N1CCN(C/C=C/c2ccccc2)CC1	5%	-3%	-32%	3.3µM*	0%
CCOC(=O)c1c(NC(=O)COc2ccccc2OCC)sc2c1CC(C)(C)NC2(C)C	nt	-7%	?	12µM*	-7%
Cc1c(C(=O)N2CCN(c3ncccn3)CC2)oc2c(Cl)cccc12	nt	-6%	?	-20%	-2%
Cc1c(CCNC(=O)c2ccc(Br)o2)sc2nc(-c3ccc(F)cc3)nn12	nt	nt	nt	nt	8%
COC(=O)C1=C(C(=O)OC)C2c3ccccc3C1c1ccccc12	nt	-20%	nt	nt	nt
CCOC(=O)[C@H](CCc1ccccc1)N[C@H]1CCc2ccccc2N(CC(=O)O)C1=O	nt	-13%	nt	nt	nt
Cc1ccc(-c2nnc(SCC(=O)Nc3sc(C)c(C)c3C#N)n2C)cc1	18%	3%	22%	-22%	8%
Cc1ccc(C)c(N2CCN(c3nc4ccccc4c4nc(-c5cccnc5)nn34)CC2)c1	nt	nt	nt	nt	7%
Cc1sc2nc(CSc3ccccc3)nc(N3CCC(C(N)=O)CC3)c2c1C	15%	-13%	?	12µM*	2%
Cc1ccc(-n2nc3c(c2NC(=O)c2ccco2)CS(=O)C3)c(C)c1 (stereo not given)	nt	-10%	-3%	7%	40µM*
CC(C)C1Nc2c(O)cc(Cl)c([N+](=O)[O-])c2C2C=CCC21 (stereo not given)	-46%	21%	-4%	-8%	7.1µM*
COc1ccc(C)cc1NC(=O)Cn1nc(N2CCN(c3ccccc3OC)CC2)ccc1=O	nt	nt	nt	nt	1%
CCOC(=O)C1CCCN(C2CC(=O)N(c3ccc(NC(C)=O)cc3)C2=O)C1 (stereo not given)	nt	-2%	-15%	?	45µM*
CCSc1nnc(-c2cc(Br)ccc2NC(C)=O)c(=O)[nH]1	5%	-6%	7%	6%	-13%
CCOc1ccc(NC(=O)Cn2nc(Cc3cccnc3)c3ccccc3c2=O)cc1	nt	nt	nt	nt	9%
N#C/C(=C\c1c(N2CCC(C(N)=O)CC2)nc2ccccn2c1=O)C(=O)NC1CCCCC1	4%	0%	-12%	?	4%
CCn1c(=O)n(CC)c2cc(N3CCCC3)c(NC(=O)c3c(F)cccc3F)cc21	1%	1%	?	?	-3%
CCCn1c(NC(=S)Nc2ccccc2)nc2ccccc21	-31%	15%	?	42%	-12%
CCOC(=O)c1c(CN2CCOCC2)n(-c2ccccc2)c2cc(Br)c(O)c(CN(C)C)c12	7%	-2%	13µM*	2.6µM*	0%
O=C(O)c1ccc(NC(=S)NC(=O)c2cccnc2)cc1	12%	2%	271%	?	35µM*
COc1ccc2c(c1)N(C)/C(=C/c1cccc[n+]1C)S2	-3%	-8%	0.37µM*	?	-6%
Nc1ccc(-c2nc3c(Cl)cc(N)cc3[nH]2)cc1	-1%	-16%	?	9.3µM*	6%
CCN(CC)c1ccc(N2C(=O)CSC2=S)cc1	0%	-4%	?	?	-3%
COc1ccccc1CNS(=O)(=O)c1ccc(-c2cc(C(F)(F)F)on2)s1	nt	nt	nt	nt	17%
SMILES	NS1 function inh	AMA1-RON2 inh	Pf growth 48h	Pf growth 96h	Sm TGR block
CC(C)(C)C(=O)Nc1ccccc1C(=O)OCc1cc(=O)n2ccsc2n1	nt	nt	nt	nt	3%
COC(=O)CNC(=O)Cn1ccc2ccccc2c1=O	2%	3%	-22%	280%	4%
CCCNC(=O)c1nc2ncc(Br)cn2n1	-3%	8%	26%	13µM*	0%
Cc1cccc(S(=O)(=O)c2cn(C)c3cc(N4CCCCCC4)c(F)cc3c2=O)c1	nt	nt	nt	nt	-4%
COc1ccc(OC)c(N=c2oc3cc(O)ccc3cc2C(N)=O)c1	?	2%	11%	13µM*	5%
COc1ccccc1C(=O)N=c1sc2c(C)ccc(OC)c2n1C	3%	-4%	51%	36%	5%
C=CCN(C(=O)C1CSC2(C)CCC(=O)N12)c1nc(-c2ccccc2)cs1 (stereo not given)	nt	-30%	12µM*	?	2%
CCc1ccc(NC(=O)C2CCN(S(=O)(=O)c3c(C)noc3/C=C\c3ccc(OC)cc3)CC2)cc1	nt	nt	nt	nt	10%
Cn1cc(CCCC(=O)NCc2ccc(F)cc2)c2ccccc21	-13%	-12%	?	2.1µM*	?
Cc1nc(-c2ccc(S(=O)(=O)Nc3cccc(Cl)c3)cc2)co1	-9%	-2%	38%	?	-9%
Cc1ccccc1-n1c(SCC(=O)N/N=C/C=C/c2ccccc2[N+](=O)[O-])nc2ccccc2c1=O	?	26%	?	?	-11%
O=C(Cc1ccccc1Cl)Nc1cc(S(=O)(=O)N2CCOCC2)ccc1N1CCOCC1	nt	-7%[11.6 µM]	?	10µM*	6%
COc1ccc(N2CCN(C(=O)CCNS(=O)(=O)c3ccccc3)CC2)cc1	5%	5%	3%	10%	24%
CCOc1c(Cl)cc(Cl)cc1CNCCSc1nnnn1C	nt	nt	nt	nt	-10%
Cc1cccc(N(CC(=O)O)CC(=O)O)c1	-2%	?	-13%	13µM*	?
CCOC(=O)Cn1c(=NC(=O)C(C)C)sc2c(C)cc(C)cc21	-1%	8%	1.9µM*	?	-2%
CC(=O)Nc1cccc(NC(=O)CSc2nnnn2-c2ccc3c(c2)OCO3)c1	10%	nt	-9%	33%	6%
Cc1nn2c(=O)cc(COC(=O)Cc3ccccc3)nc2s1	nt	nt	nt	nt	4%
OC(CNCC1COc2ccccc2O1)COc1ccc(Cl)cc1 (stereo not given)	-16%	1%	4%	?	-16%
COc1ccccc1CCC(=O)N1CCC(n2nccc2NC(=O)C2CCOC2)CC1 (stereo not given)	0%	-3%	-1%	14%	-29%
